Measurements as given in PubChem BioAssay AID493222 (Johns Hopkins Ion Channel Center, 2011).
In all, about 2,400 compounds went through this assay and about 95 (4%) were called active.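 Rule for the calls: active = mean of duplicate membrane potential ratios lying over 3 SD above or below the buffer control mean, so actives fall on both sides; inactive = the rest.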 Not all results are given here.

Test: membrane potential effects in parental HEK293, counter-screen for CHT inhibitor project, cell-based, membrane potential dye (AID 493222);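 note: parental cells lack the transporter so any hit is non-specific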;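 for membrane potential ratio readout (active if shifted either direction beyond buffer ±3SD; no single direction): ratio is peak minus trough fluorescence over baseline after EC90 choline challenge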
Conditions: choline response, at 10 µM; active = decrease or increase beyond buffer ±3SD

| SMILES | membrane potential ratio readout (active if shifted either direction beyond buffer ±3SD; no single direction) |
| --- | --- |
| Cc1cccc(-c2nc3ccc(C(=O)NCCN4CCN(C)CC4)cc3nc2-c2cccc(C)c2)c1 | inactive |
| CCOC(=O)C1(CCOC)CCN(Cc2ccc(C(=O)OC)cc2)CC1 | inactive |
| O=S(=O)(c1cccc(-c2nnc(SC(F)F)n2-c2ccccc2)c1)N1CCCCC1 | inactive |
| COc1ccc(-n2nnnc2CNC(=O)c2ccc3ccccc3c2)cc1 | inactive |
| CCc1cc2c(N3CCN(c4nnc(CC)s4)CC3)ncnc2s1 | inactive |
| CC(C)(C)NC(=O)NC(=O)CN1CCC(Cc2ccccc2)CC1 | inactive |
| O=C(c1c(F)cccc1Cl)N1CCN(S(=O)(=O)c2ccc3c(c2)OCCCO3)CC1 | inactive |
| COc1ccc(S(=O)(=O)N2CCN(C(=O)NC3CCCCC3)CC2)cc1 | inactive |
| O=C1/C(=C/c2ccc(F)cc2)SC(=S)N1NS(=O)(=O)c1ccccc1 | inactive |
| COc1ccc(NC(=O)c2sc(N)nc2-c2ccccc2)cc1 | inactive |
| COc1ccc(Cn2c(=O)sc3ccccc32)cc1OC | -8.59 (active) |
| CC1CCN(CCCNC(=O)CN2C(=O)CSc3ccc(S(=O)(=O)N4CCCCC4)cc32)CC1 | inactive |
| Cc1ccc(C(=O)N/C(=C/C=C/c2ccccc2)C(=O)NCc2ccco2)cc1 | inactive |
| Cc1ccc2nc(Nc3ccccc3)cc(C)c2c1 | inactive |
| CCOCCCN(C)C1CCN(C(=O)c2oc3ccccc3c2NC(=O)COc2cccc(C)c2)CC1 | 3.33 (active) |
| Cc1ccc(S(=O)(=O)/N=C(/NC(=S)Nc2c(C)n(C)n(-c3ccccc3)c2=O)c2ccccc2)cc1 | inactive |
| Cc1cccc(N(C)C(=O)CN2C(=O)COc3ccc(S(=O)(=O)N4CCCCCC4)cc32)c1 | -12.1 (active) |
| COc1ccc(C(=O)NC(C)c2nccs2)cc1OC1CCN(C(C)C)CC1 (configuration not stated) | inactive |
| Cc1oc2cc([N+](=O)[O-])c(O)c([N+](=O)[O-])c2c1C(=O)c1ccc(Br)cc1 | 2.79 (active) |
| COC(=O)c1ccccc1NC(=O)Cn1nc(C(F)(F)F)c2c1CCC2 | inactive |
| O=C(NCCc1ccc2c(c1)OCCO2)c1cc2ccccc2o1 | inactive |

| SMILES | membrane potential ratio readout (active if shifted either direction beyond buffer ±3SD; no single direction) |
| --- | --- |
| COc1ccc(/C=C2/SC(=O)N(CCCCCC(=O)Nc3ccccc3C(=O)O)C2=S)cc1 | inactive |
| OC1CN=C2Sc3ccccc3N2C1 (configuration not stated) | inactive |
| O=C(c1cccs1)C1C(c2ccc(Br)cc2)NC(=S)NC1(O)C(F)(F)F (configuration not stated) | inactive |
| CCOC(=O)N1CCN(C(=O)C2CCN(c3ncnc4c3sc3cccc(F)c34)CC2)CC1 | inactive |
| CC(=O)c1ccc(Oc2cc(C)nc(-n3nc(C)cc3C)n2)cc1 | inactive |
| CC1CN(S(=O)(=O)c2ccc(C(=O)NN3CCN(C)CC3)cc2)CC(C)O1 (configuration not stated) | inactive |
| CN(C)c1ccc(Nc2c3c4c(cccc4n(C)c2=O)C(=O)c2ccccc2-3)cc1 | inactive |
| Nc1cc(N2CCCCCC2)c2nonc2c1[N+](=O)[O-] | inactive |
| O=C(OCC(=O)c1c[nH]c2ccccc12)c1cccc(O)c1 | inactive |
| CC(C)(C)c1ccc(C(=O)CSc2ncn[nH]2)cc1 | inactive |
| COC(=O)C(C(=O)Nc1cccc(Cl)c1C)C1CCCC1 (configuration not stated) | inactive |
| Cc1c(C(=O)OC(C)C)sc(NC(=O)c2cccnc2)c1C#N | inactive |
| O=C(Nc1nonc1-c1ccc(Cl)cc1)c1ccco1 | inactive |
| COC(=O)CN1C(C)=Nc2ccc(Br)cc2C1c1ccccc1 (configuration not stated) | inactive |
| Cc1cc(NS(=O)(=O)c2ccc(NC(=O)C(C)Oc3cccc(C)c3C)cc2)nc(C)n1 (configuration not stated) | inactive |
| CC(=O)N1CCN(S(=O)(=O)c2cccc(C(=O)NC3CCC(C)CC3)c2)CC1 (configuration not stated) | inactive |
| Cc1ccc2c(C)c(C(=O)N3CCC(N4CCC(C(=O)NC5CC5)CC4)CC3)oc2c1 | inactive |
| O=C1c2cccc3cccc(c23)C(=O)N1CCCCCc1n[nH]c(=S)o1 | inactive |
| CCc1ccc2c(c1)C1(NN=C(c3ccccc3)S1)C(=O)N2 (configuration not stated) | inactive |
| O=C(Cn1nc(C(F)(F)F)c2c1CCC2)NCc1ccc(F)cc1 | inactive |
| CC(C)n1c(=S)[nH]c2cc(C(F)(F)F)ccc21 | inactive |

| SMILES | membrane potential ratio readout (active if shifted either direction beyond buffer ±3SD; no single direction) |
| --- | --- |
| Oc1c(Cl)cc(Cl)c(Cl)c1Cc1c(O)c(Cl)cc(Cl)c1Cl | inactive |
| CCN(CC(=O)NCc1ccc(Cl)cc1)C(=O)CSc1ccccc1 | inactive |
| CCOC(=O)N1CCN(C(=O)c2ccc(CN(c3ccc(C)c(C)c3)S(C)(=O)=O)cc2)CC1 | inactive |
| Cc1ccccc1-n1nnc2c(=O)oc3ccccc3c21 | inactive |
| CCC(Oc1ccccc1C)C(=O)Nc1ccc(S(=O)(=O)Nc2cc(C)on2)cc1 (configuration not stated) | inactive |
| Cc1cccnc1NC(=O)c1cccc(S(=O)(=O)N2CCN(c3ccc(F)cc3)CC2)c1 | inactive |
| C/C(=N\N=C(N)N)c1ccc(Cl)cc1 | inactive |
| C=CCn1c(SCc2ccc(C(=O)NCCO)cc2)nc2ccccc2c1=O | inactive |
| COc1ccc2c(c1)OC(O)(C(F)(F)C(F)F)CC2=O (configuration not stated) | inactive |
| O=C(Nc1ccc(F)c(Cl)c1)C1CCN(S(=O)(=O)c2cccnc2)CC1 | inactive |
| N#Cc1ccc(C(=O)Nc2cccc3cccnc23)c(F)c1 | inactive |
| CCc1ccccc1N1CN(Cc2ccco2)CNC1=S | inactive |
| CCN(CC)CCC(c1ccc2c(c1)OCO2)c1c(OC)cc(OC)c2c(-c3ccccc3)cc(=O)oc12 (configuration not stated) | inactive |
| Cc1ccc(CS(=O)(=O)c2ncc(Cl)c(C(=O)Nc3nnc(C)s3)n2)cc1 | inactive |
| CCN(CC)Cc1c(C(=O)N/N=C/c2cccc(OCc3ccc(F)cc3)c2)nnn1-c1nonc1N | inactive |
| CC(Oc1ccc2ccccc2c1)C(=O)NNC(=S)NC(=O)c1ccco1 (configuration not stated) | inactive |
| CN(CCC#N)c1ncnc2scc(-c3ccccc3)c12 | inactive |
| CC(=O)Nc1nc2c(s1)C(=O)NCC(C)(C)C2 | inactive |
| COc1nc(OC)nc(N(C)CCO)n1 | inactive |
| COc1ccc(C(CNC(=O)c2cccc(NS(=O)(=O)c3ccc(C)c(F)c3)c2)N2CCCC2)cc1 (configuration not stated) | inactive |
